Test system: XIP peptide (Xip251-270)
Experiment: small-molecule binders of XIP peptide, primary screen, biochemical, small-molecule microarray, fluorescence 635/667 nm, 0.5 µg/mL protein (AID 1183)
Conditions: small-molecule microarray binding, fluorescence 635 nm; higher = more signal

Compared with `O=C1C[C@@H](O)[C@@H](O)[C@@H]2[C@@H]3C(=O)N(C[C@@H]4CCCO4)C(=O)[C@@H]3CC[C@@H]12`, `CC(C)=CCCC(C)=CCON=C1C[C@@H](O)[C@@H](O)[C@@H]2[C@@H]3C(=O)N(C[C@@H]4CCCO4)C(=O)[C@@H]3CC[C@H]12` is lower in composite z-score: 0.592 for the first, 0.378 for the second.

Compared with `CCN1C(=O)[C@H]2[C@H]3[C@H](O)[C@H](O)CC(=NNC(=O)OCc4ccc(OC)cc4)[C@@H]3CC[C@H]2C1=O`, `CCOC(=O)CCN1C(=O)[C@H]2[C@H]3[C@H](O)[C@H](O)CC(=NNC(=O)OCc4ccccc4)[C@@H]3CC[C@H]2C1=O` is higher in composite z-score: -0.225 for the first, 0.791 for the second.

First: C#CCCCON=C1C[C@@H](O)[C@@H](O)[C@@H]2[C@@H]3C(=O)N(Cc4ccccc4)C(=O)[C@@H]3CC[C@@H]12
Second: O=C1[C@H]2[C@H]3[C@H](O)[C@H](O)CC(=NOC[C@@H](O)COCc4ccco4)[C@H]3CC[C@H]2C(=O)N1Cc1ccccc1
The composite z-score of the first is lower: -0.148 for the first, 0.252 for the second.

Compared with `CC(C)CON=C1[C@H]2CCn3c(=O)n(Cc4cc5c(cc4Cl)OCO5)c(=O)n3[C@H]2[C@H](O)[C@@H]2O[C@H]12`, `C#CCCCON=C1[C@H]2CCn3c(=O)n(C)c(=O)n3[C@H]2[C@H](O)[C@@H]2O[C@H]12` is higher in composite z-score: 0.368 for the first, 0.442 for the second.

Compared with `O=C1[C@H]2[C@H]3[C@H](O)[C@H](O)CC(=NOCc4ccccc4)[C@@H]3CC[C@H]2C(=O)N1Cc1ccc2c(c1)OCO2`, `CC(C)CON=C1C[C@@H](O)[C@@H](O)[C@@H]2[C@@H]3C(=O)N(c4cccc(Oc5ccccc5)c4)C(=O)[C@@H]3CC[C@@H]12` is higher in composite z-score: 0.2 for the first, 0.536 for the second.

First: Cc1cc2c(c(=O)o1)[C@@H](O)[C@H]1O[C@H]1C2=O
Second: CC(C)CON=C1C[C@@H](O)[C@@H](O)[C@@H]2[C@@H]3C(=O)N(c4ccc(F)cc4F)C(=O)[C@@H]3CC[C@H]12
The composite z-score of the first is lower: 0.274 for the first, 0.37 for the second.

Going from `CON=C(C)CCC(=O)OC[C@H]1O[C@H](c2ccccc2)C=C[C@@H]1Oc1ccc(OC)cc1` to `COC(=O)CC=C[C@@H](C)[C@@H](C=NOC[C@H]1O[C@H](c2ccccc2)C=C[C@@H]1Oc1ccc(OC)cc1)OC`, the composite z-score falls from 0.19 to -0.294.

Going from `C[C@@H]1CC[C@H]2C(=O)O[C@@H](Cc3ccccc3)CN2[C@H]1c1ccc(Br)cc1` to `O=c1n(-c2ccccc2)c(=O)n2n1CC[C@@H]1C(=NOCc3ccccc3)[C@H]3O[C@H]3[C@@H](O)[C@@H]12`, the composite z-score falls from 0.174 to -0.0725.

First: COc1ccc(O[C@H]2C=C[C@@H](c3ccccc3)O[C@@H]2COC(=O)CCC(C)=NO[C@@H]2O[C@H](COC(C)=O)[C@@H](OC(C)=O)[C@H](OC(C)=O)[C@H]2OC(C)=O)cc1
Second: CCCNC(=O)OC[C@H]1O[C@H](CCON=C(C)CCC(=O)OC[C@H]2O[C@H](c3ccccc3)C=C[C@@H]2Oc2ccc(OC)cc2)C=C[C@@H]1Oc1ccc(OC)cc1
The composite z-score of the first is higher: 0.495 for the first, -0.138 for the second.

Going from `C=CC[C@@H]1C=C[C@H](ON=C(C)CCC(=O)OC[C@H]2O[C@H](C#Cc3ccccc3)C=C[C@@H]2Oc2ccc(C)cc2)[C@@H](CO)O1` to `COc1ccc(COC(=O)NN=C2C[C@@H](O)[C@@H](O)[C@@H]3[C@@H]4C(=O)N(c5cccc(Oc6ccccc6)c5)C(=O)[C@@H]4CC[C@@H]23)cc1`, the composite z-score falls from 0.437 to -0.206.

First: CO[C@H]1COC(=O)[C@@H](C)COC(=O)[C@H](COCc2ccccc2)NC(=O)CC=C[C@H]1C
Second: CO[C@H]1COC(=O)[C@@H]2CCCN2C(=O)CC=C[C@@H](C)[C@H](OC)COC(=O)[C@@H](OCc2ccccc2)C=C[C@@H]1C
The composite z-score of the first is lower: -0.474 for the first, 0.789 for the second.

First: COc1cccc([C@H]2Oc3ccc(OC)cc3C(=NOC[C@@H](O)COCc3ccco3)[C@@H]2O)c1
Second: COC(=O)CC=C[C@@H](C)[C@H](OCc1cccc(-c2ccccc2)c1)C1CCCCC1
The composite z-score of the first is lower: -1.5 for the first, 0.881 for the second.

Compared with `CC(C)(C)N1C(=O)[C@H]2[C@H]3[C@H](O)[C@H](O)CC(=O)[C@H]3CC[C@H]2C1=O`, `CC(=O)Nc1ccc([C@@H]2N[C@H](C(=O)O)CC[C@H]2C)cc1` is lower in composite z-score: 0.556 for the first, 0.119 for the second.

Test system: not listed separately
Experiment: Plasmodium falciparum growth inhibition, primary screen, strain 3D7, DAPI fluorescence, 100 nL (AID 1184);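 also: parasites grown inside human red blood cells in medium with human serum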
Conditions: P. falciparum 3D7 growth, 3 d, higher = more signal

Compared with `COc1ccc(O[C@H]2C=C[C@@H](c3ccccc3)O[C@@H]2CON=C2[C@H]3CCn4c(=O)n(-c5ccccc5)c(=O)n4[C@H]3[C@H](O)[C@@H]3O[C@H]23)cc1`, `O=c1n(-c2ccccc2)c(=O)n2n1CC[C@@H]1C(=NOCc3ccccc3)[C@H]3O[C@H]3[C@@H](O)[C@@H]12` is higher in z-score: -0.725 for the first, -0.557 for the second.

Compared with `C[C@@H](c1ccccc1)N1C(=O)[C@H]2[C@H]3[C@H](O)[C@H](O)CC(=NOCc4ccccc4)[C@H]3CC[C@H]2C1=O`, `O=C1[C@H]2[C@H]3[C@H](O)[C@H](O)CC(=NOCc4ccccc4)[C@@H]3CC[C@H]2C(=O)N1Cc1ccc2c(c1)OCO2` is lower in z-score: 0.754 for the first, -0.364 for the second.

Going from `O=C1C[C@@H](O)[C@@H](O)[C@@H]2[C@@H]3C(=O)N(c4cccc(Oc5ccccc5)c4)C(=O)[C@@H]3CC[C@H]12` to `CC(C)CON=C1C[C@@H](O)[C@@H](O)[C@@H]2[C@@H]3C(=O)N(c4cccc(Oc5ccccc5)c4)C(=O)[C@@H]3CC[C@@H]12`, the z-score falls from 1.33 to 0.299.

First: O=c1n(Cc2cc3c(cc2Cl)OCO3)c(=O)n2n1CC[C@@H]1C(=NOCc3ccccc3)[C@H]3O[C@H]3[C@@H](O)[C@@H]12
Second: CC(C)CON=C1[C@H]2CCn3c(=O)n(Cc4cc5c(cc4Cl)OCO5)c(=O)n3[C@H]2[C@H](O)[C@@H]2O[C@H]12
The z-score of the first is higher: 0.0783 for the first, -1.17 for the second.

Compared with `COC(=O)CC=C[C@@H](C)[C@@H](C=NO[C@H](C)c1cn([C@@H]2COC[C@H]2O)nn1)NS(=O)(=O)c1ccc(C)cc1`, `COC(=O)CC=C[C@@H](C)[C@@H](C=NOC[C@H]1O[C@H](c2ccccc2)C=C[C@@H]1Oc1ccc(OC)cc1)OC` is lower in z-score: 0.781 for the first, 0.201 for the second.

Compared with `CCOC(=O)[C@H](CC(C)C)NC(=O)CCC1CC(OC(=O)NCc2cccc3ccccc23)CC2(CCCC(COC(=O)NCCOC)O2)O1` (some centres not stated), `CCOC(=O)[C@H](CC(C)C)NC(=O)CCC1CC(OC(=O)NCCc2ccc(F)cc2)CC2(CCCC(COC(=O)NCC3CCCCC3)O2)O1` (some centres not stated) is lower in z-score: -1.88 for the first, -1.9 for the second.

First: CON=Cc1ccc(C(=O)N2[C@H](c3ccc(C)cc3)[C@@H](C)CC[C@H]2C(=O)OC)cc1
Second: C[C@@H]1CC[C@H]2C(=O)O[C@@H](Cc3ccccc3)CN2[C@H]1c1ccc(Br)cc1
The z-score of the first is lower: -0.141 for the first, 0.209 for the second.

Going from `CO[C@H]1COC(=O)[C@H](C)NC(=O)CC=C[C@@H](C)[C@H](OC)COC(=O)[C@@H](OCc2ccccc2)C=C[C@@H]1C` to `CO[C@H]1COC(=O)[C@@H]2CCCN2C(=O)CC=C[C@@H](C)[C@H](OC)COC(=O)[C@@H](OCc2ccccc2)C=C[C@@H]1C`, the z-score falls from 0.112 to -1.42.

Going from `C#CCCCON=C1[C@H]2CCn3c(=O)n(-c4ccccc4)c(=O)n3[C@H]2[C@H](O)[C@@H]2O[C@H]12` to `C#CCCCON=C1[C@H]2CCn3c(=O)n(C)c(=O)n3[C@H]2[C@H](O)[C@@H]2O[C@H]12`, the z-score rises from -1.19 to 0.275.

Going from `O=C1C[C@@H](O)[C@@H](O)[C@@H]2[C@@H]3C(=O)N(C[C@@H]4CCCO4)C(=O)[C@@H]3CC[C@@H]12` to `CC(C)=CCCC(C)=CCON=C1C[C@@H](O)[C@@H](O)[C@@H]2[C@@H]3C(=O)N(C[C@@H]4CCCO4)C(=O)[C@@H]3CC[C@H]12`, the z-score rises from -0.223 to -0.0721.

First: CCN1C(=O)[C@H]2[C@H]3[C@H](O)[C@H](O)CC(=NNC(=O)OCc4ccc(OC)cc4)[C@@H]3CC[C@H]2C1=O
Second: CCOC(=O)CCN1C(=O)[C@H]2[C@H]3[C@H](O)[C@H](O)CC(=NNC(=O)OCc4ccccc4)[C@@H]3CC[C@H]2C1=O
The z-score of the first is higher: -0.18 for the first, -0.597 for the second.

Compared with `C#CCCCON=C1C[C@@H](O)[C@@H](O)[C@@H]2[C@@H]3C(=O)N(Cc4ccccc4)C(=O)[C@@H]3CC[C@@H]12`, `O=C1[C@H]2[C@H]3[C@H](O)[C@H](O)CC(=NOC[C@@H](O)COCc4ccco4)[C@H]3CC[C@H]2C(=O)N1Cc1ccccc1` is lower in z-score: 0.542 for the first, 0.254 for the second.

First: Cc1cc2c(c(=O)o1)[C@@H](O)[C@H]1O[C@H]1C2=O
Second: CC(C)CON=C1C[C@@H](O)[C@@H](O)[C@@H]2[C@@H]3C(=O)N(c4ccc(F)cc4F)C(=O)[C@@H]3CC[C@H]12
The z-score of the first is lower: -0.807 for the first, 0.0017 for the second.

Going from `CON=C(C)CCC(=O)OC[C@H]1O[C@H](c2ccccc2)C=C[C@@H]1Oc1ccc(OC)cc1` to `COc1ccc(O[C@H]2C=C[C@@H](c3ccccc3)O[C@@H]2COC(=O)CCC(C)=NO[C@@H]2O[C@H](COC(C)=O)[C@@H](OC(C)=O)[C@H](OC(C)=O)[C@H]2OC(C)=O)cc1`, the z-score rises from -0.442 to -0.0102.

Compared with `C=CC[C@@H]1C=C[C@H](ON=C(C)CCC(=O)OC[C@H]2O[C@H](C#Cc3ccccc3)C=C[C@@H]2Oc2ccc(C)cc2)[C@@H](CO)O1`, `CCCNC(=O)OC[C@H]1O[C@H](CCON=C(C)CCC(=O)OC[C@H]2O[C@H](c3ccccc3)C=C[C@@H]2Oc2ccc(OC)cc2)C=C[C@@H]1Oc1ccc(OC)cc1` is lower in z-score: 0.37 for the first, -0.935 for the second.

Going from `CO[C@H]1COC(=O)[C@@H](C)COC(=O)[C@H](COCc2ccccc2)NC(=O)CC=C[C@H]1C` to `COC(=O)CC=C[C@@H](C)[C@H](OCc1cccc(-c2ccccc2)c1)C1CCCCC1`, the z-score rises from -0.386 to -0.257.

First: COc1cccc([C@H]2Oc3ccc(OC)cc3C(=NOC[C@@H](O)COCc3ccco3)[C@@H]2O)c1
Second: COc1ccc(COC(=O)NN=C2C[C@@H](O)[C@@H](O)[C@@H]3[C@@H]4C(=O)N(c5cccc(Oc6ccccc6)c5)C(=O)[C@@H]4CC[C@@H]23)cc1
The z-score of the first is higher: 0.563 for the first, -0.374 for the second.

First: CC(C)(C)N1C(=O)[C@H]2[C@H]3[C@H](O)[C@H](O)CC(=O)[C@H]3CC[C@H]2C1=O
Second: CC(=O)Nc1ccc([C@@H]2N[C@H](C(=O)O)CC[C@H]2C)cc1
The z-score of the first is lower: -1.08 for the first, 0.962 for the second.

Source: PubChem BioAssay
